# Experimental data reported in PubChem BioAssay (EPA / NIEHS).
# Several values for one entry are separate records, joined by “and”; a condition that tells them apart may be missing. Identical values can stand only once. Results filed as inconclusive are left out. Some structures have more than one record in an assay (separate samples or runs), and their calls can disagree. Activity calls are given as the source filed them. The calls were made as follows, unless noted: active = hit-call score of the fitted dose curve at least 0.9, where 1 is the maximum; inactive = score below 0.9.
# Columns and labels:
# [1] = CCTE_Shafer_MEA_acute_cross_correlation_area: CCTE's Neural Acute Assay for Area of Cross Correlation, Shafer Lab (AID 2284024);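 also: area under pooled inter-electrode spike cross-correlation near zero lag as percent change from own baseline; curves fitted for loss of cross-correlation area so actives lower synchrony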;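 as to outcome: rat primary cortical neuron networks on 48-well MEA at DIV 13 or 15 with 40 min exposure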
# Procedure, shortened: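 Rat cortical cultures, DIV 13/15, MEA; spikes detected at 8x rms noise (300-5000 Hz band-pass). Compound 0.03-40 uM, ≥3 wells each. Readout: % change in pooled inter-electrode cross-correlation area vs own baseline; DMSO negative control.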
# [2] = CCTE_Shafer_MEA_acute_cross_correlation_HWHM: CCTE's Neural Acute Assay for Cross Correlation at Half Width at Half Maximum, Shafer Lab (AID 2284026);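 also: percent change per well from pre-dose baseline in spike cross-correlogram half width; hits are a decrease in cross-correlogram half width relative to DMSO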;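 as to outcome: spontaneous network firing of rat primary cortical neurons on multiwell microelectrode arrays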
# Procedure, shortened: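 Read-out: half width at half maximum of action-potential cross-correlogram, percent change versus pre-treatment baseline, fitted in loss direction against DMSO. Rat cortical cultures, DIV 13 or 15, dosed 0.03-40 uM, 40-min recordings at 37 C.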
# [3] = CCTE_Shafer_MEA_acute_synchrony_index: CCTE's Neural Acute Assay for Synchrony, Shafer Lab (AID 2284027);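 also: network synchrony index of spontaneous spiking in primary rat cortical neurons on MEAs; fitted for loss of signal so actives lower synchrony relative to DMSO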
# Procedure, shortened: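 Plates equilibrated 20 min at 37 C, baseline recorded 40 min, compound (0.03-40 uM) added, then 40 min more recorded. Cells: primary rat cortical neurons, DIV 13 or 15. Per-well synchrony index change analysed in negative direction against DMSO.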
# [4] = CCTE_Shafer_MEA_dev_firing_rate_mean: CCTE's Neural Network Formation Assay for Mean Firing Rate, Shafer Lab (AID 2284031);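 as to AC50: curve fitted for loss of firing so AC50 reflects decreased mean firing rate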
# Procedure, shortened: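 Steps: seed rat cortical cells (1.5 x 10^5/well) with laminin on PEI-coated MEA; dose day 0; record DIV 5/7/9/12, full media and compound exchange after DIV 5 and 9 recordings; compute well-mean firing rate AUC.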
# [5] = CCTE_Shafer_MEA_dev_per_burst_spike_percent: CCTE's Neural Network Formation Assay for Percent of Spikes in a Burst, Shafer Lab (AID 2284032);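 as to AC50: fitted as a decrease in burst spike percentage below DMSO baseline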
# Procedure, shortened: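 Value is trapezoidal AUC over recordings on days 5, 7, 9 and 12 of the well-mean fraction of spikes falling in single-electrode bursts; rat cortical cultures exposed continuously from plating, treatment renewed DIV 5 and 9, fitted downward against DMSO.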
# [6] = CCTE_Shafer_MEA_dev_burst_rate: CCTE's Neural Network Formation Assay for Burst Rate, Shafer Lab (AID 2284042);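 as to AC50: potency for loss of burst rate below DMSO control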
# Procedure, shortened: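 Rat primary cortical cultures on PEI/laminin MEA; compound from plating, re-dosed at DIV 5, 9 media change. Single-electrode bursts/recording length, well mean of active electrodes; AUC over DIV 5–12 recordings; loss-of-signal vs DMSO.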
# [7] = CCTE_Shafer_MEA_dev_bursting_electrodes_number: CCTE's Neural Network Formation Assay for Number of Bursting Electrodes, Shafer Lab (AID 2284043; active = hit-call score of the fitted dose curve at least 0.9, where 1 is the maximum;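 as to AC50: potency is for loss of bursting electrodes relative to DMSO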)
# Procedure, shortened: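 Counted: electrodes with burst rate ≥1 per 2 min in each well. Cells: primary rat cortex, 1.5 x 10^5/well, on 16-electrode MEA wells. Exposure: DIV 0–12, compound renewed DIV 5 and 9. Recording days 5, 7, 9, 12; AUC vs DMSO baseline.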
# [8] = CCTE_Shafer_MEA_dev_per_burst_interspike_interval: CCTE's Neural Network Formation Assay for Burst Interspike Interval, Shafer Lab (AID 2284044);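 as to AC50: potency for a decrease of within-burst interspike interval below DMSO level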
# Procedure, shortened: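 Readout is the average time between spikes inside single-electrode bursts, taken as a well mean across bursting electrodes. Cortical neurons from rat developed networks on MEA plates under continuous 12-day exposure; recordings on days 5, 7, 9 and 12 were integrated by trapezoidal AUC.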
# [9] = CCTE_Shafer_MEA_dev_burst_duration_mean: CCTE's Neural Network Formation Assay for Mean Burst Duration, Shafer Lab (AID 2284045);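 as to AC50: curve fitted for loss meaning shorter burst duration than DMSO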
# Procedure, shortened: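 Network-formation assay in primary rat cortical neurons; treatment spans twelve days of development. Mean burst duration per well is integrated by trapezoidal AUC and fitted in the loss-of-signal direction against DMSO baseline.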
# [10] = CCTE_Shafer_MEA_dev_interburst_interval_mean: CCTE's Neural Network Formation Assay for Mean Interburst Interval, Shafer Lab (AID 2284046);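 also: well-mean interburst interval of bursting electrodes as AUC over four recording days; curve fitted for decrease in interburst interval relative to DMSO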
# Procedure, shortened: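 Rat cortical neurons, 1.5 x 10^5 cells/well, 48-well MEA; compound from day 0 through DIV 12, media and treatment renewed DIV 5/9. Recordings DIV 5, 7, 9, 12; well-mean interburst interval → trapezoidal AUC, loss direction vs DMSO.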
# [11] = CCTE_Shafer_MEA_dev_inter_network_spike_interval_mean: CCTE's Neural Network Formation Assay for Mean Inter-network Spike Interval, Shafer Lab (AID 2284047);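 as to AC50: potency for a decrease in mean inter-network spike interval below DMSO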
# Procedure, shortened: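 Primary rat cortical neurons on PEI-coated 48-well MEAs (16 electrodes/well) were exposed from plating day 0 to DIV 12, with dosing renewed at DIV 5 and 9. Recordings at DIV 5, 7, 9, 12 were collapsed by trapezoidal AUC, loss-of-signal fit vs DMSO.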
# [12] = CCTE_Deisenroth_AIME_96WELL_CTox_Active: Cytotoxicity Assessment (CTOX) in CCTE's 96-well Estrogen Receptor Transactivation Assay with AIME metabolic competence (metabolism positive), Deisenroth Lab (AID 2284028; active = hit-call score of the fitted dose curve at least 0.9, where 1 is the maximum)
# Procedure, shortened: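 Cytotoxicity in VM7Luc4E2 breast cells after 24 h exposure to medium from a 2 h metabolic pre-incubation with induced rat hepatic S9 in alginate microspheres; fluorescent live-cell protease readout, 10-point series 0.002–200 uM, n=4.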
# [13] = CCTE_Deisenroth_AIME_96WELL_CTox_Inactive: Cytotoxicity Assessment (CTOX) in CCTE's 96-well Estrogen Receptor Transactivation Assay without AIME metabolic competence (metabolism negative), Deisenroth Lab (AID 2284029; active = hit-call score of the fitted dose curve at least 0.9, where 1 is the maximum)
# Procedure, shortened: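 Metabolism-negative mode: alginate-water lids without rat S9, 2 h pre-incubation of 10-point series (0.002 - 200 uM). Conditioned medium on VM7Luc4E2 cells 24 h; loss of fluorescent live-cell protease signal marks cytotoxicity.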
# [14] = CCTE_Deisenroth_AIME_384WELL_CTox_Active: Cytotoxicity Assessment (CTOX) in CCTE's 384-well Estrogen Receptor Transactivation Assay with AIME metabolic competence (metabolism positive), Deisenroth Lab (AID 2284037; active = hit-call score of the fitted dose curve at least 0.9, where 1 is the maximum;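 also: chemicals first conditioned 2 h by alginate-bound induced rat liver S9 before cells; activity means signal loss indicating cell death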)
# Procedure, shortened: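 VM7Luc4E2 breast cells received medium pre-incubated 2 h with chemical over alginate microspheres holding induced male Sprague Dawley rat liver S9; viability read 24 h later by protease-substrate fluorescence. Loss of signal, bidirectional fit, 0.002–200 uM.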
# [15] = CCTE_Deisenroth_AIME_384WELL_CTox_Inactive: Cytotoxicity Assessment (CTOX) in CCTE's 384-well Estrogen Receptor Transactivation Assay without AIME metabolic competence (metabolism negative), Deisenroth Lab (AID 2284039; active = hit-call score of the fitted dose curve at least 0.9, where 1 is the maximum;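 also: cell viability via live-cell protease substrate cleaved to fluorescent probe; cells exposed 24 h to medium preincubated 2 h with alginate-water beads without S9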)
# Procedure, shortened: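 VM7Luc4E2 human breast cells received conditioned medium from a 2 h incubation of chemical with alginate-water microspheres (no S9), then were exposed 24 h. Viability was read as protease-substrate cleavage to a fluorescent probe; loss of signal was fitted bidirectionally over 0.002–200 uM.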
# [16] = target: Estrogen receptor (Homo sapiens) (UniProt P03372); test: CCTE_Deisenroth_AIME_384WELL_LUC_Active: CCTE's 384-well Estrogen Receptor Transactivation Assay with AIME metabolic competence (ERTA luciferase; metabolism positive), Deisenroth Lab (AID 2284030; active = hit-call score of the fitted dose curve at least 0.9, where 1 is the maximum)
# Procedure, shortened: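 Readout: bioluminescent luciferase induction in VM7Luc4E2 cells 24 hour after receiving medium from a 2 h rat hepatic S9 (induced, alginate microsphere) metabolism step. Concentrations 0.002 - 200 uM; activity scaled to 17beta-estradiol positive control.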
# [17] = target: Estrogen receptor (Homo sapiens) (UniProt P03372); test: CCTE_Deisenroth_AIME_384WELL_LUC_Inactive: CCTE's 384-well Estrogen Receptor Transactivation Assay without AIME metabolic competence (ERTA luciferase; metabolism negative), Deisenroth Lab (AID 2284038; active = hit-call score of the fitted dose curve at least 0.9, where 1 is the maximum;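 also: hits raise estrogen receptor luciferase signal so potencies reflect agonists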)
# Procedure, shortened: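 VM7Luc4E2 ER transactivation, luciferase bioluminescence after 24 h, using medium pre-incubated 2 h with S9-free alginate microspheres. Concentrations 0.002–200 uM; gain of signal fitted relative to 17beta-estradiol.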
# [18] = target: Estrogen receptor (Homo sapiens) (UniProt P03372); test: CCTE_Deisenroth_AIME_384WELL_LUC_Shift: CCTE's 384-well Estrogen Receptor Transactivation Assay with AIME metabolic competence data shift (ERTA luciferase; difference in metabolism positive and negative), Deisenroth Lab (AID 2284041);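 also: shift is response with S9 minus without S9 so positive means metabolism raised ER signal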
# Procedure, shortened: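 Here, parent compounds undergo 2 h phase I metabolism by PB/BNF-induced rat S9 before 24 h transactivation in VM7Luc4E2 cells; the curve models S9-positive minus S9-negative response over a 10-point series.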
# [19] = CCTE_Shafer_MEA_dev_active_electrodes_number: CCTE's Neural Network Formation Assay for Number of Active Electrodes, Shafer Lab (AID 2284040; active = hit-call score of the fitted dose curve at least 0.9, where 1 is the maximum;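 as to AC50: potency for loss of active electrodes versus DMSO so lower counts are hits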)
# Procedure, shortened: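 Counts electrodes per well firing at least 5 spikes/min, recorded on days 5, 7, 9 and 12 in rat cortical cultures dosed continuously from plating (treatment refreshed DIV 5, 9). Value is the area under the curve over recordings, fitted downward relative to DMSO.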
# [20] = target: Estrogen receptor (Homo sapiens) (UniProt P03372); test: CCTE_Deisenroth_AIME_96WELL_LUC_Inactive: CCTE's 96-well Estrogen Receptor Transactivation Assay without AIME metabolic competence (ERTA luciferase; metabolism negative), Deisenroth Lab (AID 2284025; active = hit-call score of the fitted dose curve at least 0.9, where 1 is the maximum)
# Procedure, shortened: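 Metabolism-negative arm: chemicals (0.002–200 uM, 10 points) incubated 2 h with alginate-water microspheres, then medium moved onto VM7Luc4E2 cells for 24 h luciferase read-out. Positive direction vs 17beta-estradiol; n≥4 experiments.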
# Estrogen receptor (Homo sapiens), sequence (P03372 whole entry, looked up): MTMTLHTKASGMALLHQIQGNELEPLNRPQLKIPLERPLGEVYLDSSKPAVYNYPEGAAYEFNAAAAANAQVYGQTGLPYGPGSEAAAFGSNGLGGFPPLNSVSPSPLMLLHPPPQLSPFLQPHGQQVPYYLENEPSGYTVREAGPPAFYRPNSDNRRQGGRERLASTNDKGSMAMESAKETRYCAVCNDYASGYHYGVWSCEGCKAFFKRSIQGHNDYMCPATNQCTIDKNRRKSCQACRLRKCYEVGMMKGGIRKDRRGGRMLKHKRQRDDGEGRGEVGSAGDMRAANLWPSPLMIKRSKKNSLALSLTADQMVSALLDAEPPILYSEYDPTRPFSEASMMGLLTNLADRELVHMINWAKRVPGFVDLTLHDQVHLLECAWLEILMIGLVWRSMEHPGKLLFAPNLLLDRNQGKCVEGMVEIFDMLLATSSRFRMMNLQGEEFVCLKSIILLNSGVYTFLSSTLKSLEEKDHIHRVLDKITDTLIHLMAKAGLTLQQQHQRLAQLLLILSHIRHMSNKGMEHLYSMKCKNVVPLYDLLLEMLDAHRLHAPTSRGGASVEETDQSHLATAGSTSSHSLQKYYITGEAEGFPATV
structure (smiles),measurement,setting,value
N[C@@H](CCC(=O)O)C(=O)O,outcome,[1],inactive
same,outcome,[2],inactive
same,outcome,[3],inactive
same,outcome,[4],inactive
same,outcome,[5],inactive
same,outcome,[6],inactive
same,outcome,[7],inactive
same,outcome,[8],inactive
same,outcome,[9],inactive
same,outcome,[10],inactive
same,outcome,[11],inactive
CCn1cc(C(=O)O)c(=O)c2ccc(C)nc21,AC50,[1],0.003 µM (active)
same,outcome,[2],inactive
same,outcome,[3],inactive
C#C[C@]1(O)CC[C@H]2[C@@H]3CCc4cc(O)ccc4[C@H]3CC[C@@]21C,AC50,[12],135 µM (active)
same,AC50,[13],116 µM (active)
same,AC50,[14],77.6 µM (active)
same,AC50,[15],93.7 µM (active)
CCCCCCCCCCCCN1CCOCC1,outcome,[16],inactive
same,outcome,[14],inactive
same,outcome,[17],inactive
same,outcome,[15],inactive
same,outcome,[18],inactive
c1ccc2scnc2c1,outcome,[16],inactive
same,outcome,[4],inactive
same,outcome,[5],inactive
same,outcome,[17],inactive
same,outcome,[19],inactive
same,outcome,[18],inactive
same,outcome,[6],inactive
same,outcome,[8],inactive
same,outcome,[9],inactive
same,outcome,[10],inactive
same,outcome,[11],inactive
O=C(c1ccc(OCCN2CCCCC2)cc1)c1c(-c2ccc(O)cc2)sc2cc(O)ccc12,outcome,[1],inactive
same,AC50,[2],32.7 µM (active)
same,AC50,[3],36.8 µM (active)
CC(C)C(=O)c1ccccc1,outcome,[16],inactive
same,outcome,[14],inactive
same,outcome,[17],inactive
same,outcome,[15],inactive
same,outcome,[18],inactive
C1CCCNCC1,outcome,[16],inactive
same,outcome,[14],inactive
same,outcome,[17],inactive
same,outcome,[15],inactive
same,outcome,[18],inactive
CC(=O)OC/C=C(C)/C=C/C=C(C)/C=C/C1=C(C)CCCC1(C)C,outcome,[16],inactive
same,outcome,[14],inactive
same,outcome,[17],inactive
same,outcome,[15],inactive
same,outcome,[18],inactive
NC(N)=S,outcome,[16],inactive
same,outcome,[14],inactive
same,outcome,[17],inactive
same,outcome,[15],inactive
same,outcome,[18],inactive
CC(C)(CO)CO,outcome,[1],inactive
same,outcome,[2],inactive
same,outcome,[3],inactive
CCCO[Si](OCCC)(OCCC)OCCC,outcome,[1],inactive
same,AC50,[2],0.0212 µM (active)
same,outcome,[3],inactive
CC(=O)c1ccc(C)cc1,outcome,[1],inactive
same,outcome,[2],inactive
same,outcome,[3],inactive
c1ccc(Cc2ccccc2)cc1,outcome,[20],inactive
CCCCOCCOCCO,outcome,[1],inactive
same,outcome,[2],inactive
same,outcome,[3],inactive
same,outcome,[16],inactive
same,outcome,[17],inactive
same,outcome,[15],inactive
same,outcome,[18],inactive
CC(C)N(c1ccccc1)C(C)C,outcome,[16],inactive
same,outcome,[14],inactive
same,outcome,[17],inactive
same,outcome,[15],inactive
same,outcome,[18],inactive
CC/C(=C(\c1ccccc1)c1ccc(OCCN(C)C)cc1)c1ccccc1,outcome,[1],inactive
same,AC50,[2],16.4 µM (active)
same,outcome,[2],inactive
same,AC50,[3],14.8 µM (active)
same,outcome,[3],inactive
same,AC50,[12],7.84 µM (active)
same,AC50,[13],74.1 µM (active)
same,AC50,[4],0.0329 µM (active)
same,AC50,[5],1.98 µM (active)
same,AC50,[19],329 nM (active)
same,AC50,[6],0.122 µM (active)
same,AC50,[7],0.203 µM (active)
same,AC50,[8],0.307 µM (active)
same,AC50,[9],0.0304 µM (active)
same,AC50,[10],1.03 µM (active)
same,AC50,[11],0.0578 µM (active)
Cc1cccc(O)c1,outcome,[16],inactive
same,outcome,[14],inactive
same,outcome,[17],inactive
same,outcome,[15],inactive
same,outcome,[18],inactive
C=C(C)C(N)=O,outcome,[16],inactive
same,outcome,[14],inactive
same,outcome,[17],inactive
same,outcome,[15],inactive
same,outcome,[18],inactive
C[C@]12CC[C@@H]3c4ccc(O)cc4CC[C@H]3[C@@H]1CC[C@@H]2O,outcome,[12],inactive
same,outcome,[13],inactive
same,outcome,[4],inactive
same,outcome,[5],inactive
same,AC50,[19],10 µM (active) and 13.5 µM (active)
same,outcome,[6],inactive
same,AC50,[7],10 µM (active)
same,outcome,[8],inactive
same,outcome,[9],inactive
same,outcome,[10],inactive
same,outcome,[11],inactive
